Data taken from the supplement of paper PMC6555819.

tested on: VDR:RXRa (NR concentration 270 nM, RXRa partner concentration 90 nM); experiment: PBM binding z-score (relative to random genomic background probes); higher = stronger binding; sequences stand for … in GC…GCGATTGACAGCGTAGAATGAAGG
Experimental: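 Protein-binding microarray (Agilent 4x180K custom design, double-stranded 60-nt probes: 5' GC cap, 34-nt variable region, 24-nt constant primer region; full probe sequence given). Purified or IVT nuclear receptor:RXRα heterodimers (3:1 NR:RXRα, mostly 270:90 nM) or homodimers were incubated for 1 h in PBS with 2% milk and no ligand, then detected with Alexa488 antibodies. Fluorescence from o1-orientation probes (~5 replicates averaged) was converted to z-scores against 500 random hg19 background probes. Variable regions are seed direct-repeat (DR0–DR5) sites, all their single-nucleotide variants and half-site ablations.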

| Sequence | PBM binding z-score |
| --- | --- |
| CGAACGAGGTCACCAGGACAGTGAAGAGGTTGGA | 5.65 |
| TTACCAAGGTCAAGGTCGTTGATCCCTCTGTAGA | 5.5 |
| ACGCGGAGGACAAAGGTCAGAGCTACGCCAGTGA | 3.14 |
| CGTCAAAGGTCAGCAGGTCAGTGAAAGCGACGTG | 5.16 |
| CGAACAAGGTCACCAGGACAGTGAAGAGGTTGGA | 4.8 |
| CCTTACGGGTCACTCCAGGTTATATCATCGGAGT | 4.52 |
| AATACAGGGTCATCTTAGGCCAGAGTACGCACAG | 5.31 |
| TCTAGTTGGTCACGGAGGTCCCACACGACGGGTA | 1.19 |
| TCTAGTTGGTCACGGAGGGCACACACGACGGGTA | 3.62 |
| CCTTACGGGTAACGAGGTTATAGCACGACGAGCG | 1.38 |
| AATACAAGGTCATCGTAGGCCAGAGTACGCACAG | 5.17 |
| CCTAGTTGGTCAAGGTCACATACGCTATAGGTAC | 4.04 |
| CGTCCAAGGTCAGCGGGTCAGTGAAAGCGACGTG | 4.57 |
| TCTTGTAGATCGATAGAGGTTAAGAAAGTGCGCT | 1.45 |
| CCTACTGGGTCACGAAAGGTCATTGATTCAGTGA | 6.48 |
| CCTAGTTGTTCAGGAGGTCACACACCGGATATGA | 3.9 |
| CCTTACGGGTCACTCCAGGTCATAGCATCGGAGT | 5.95 |
| CGTCAAAGATCAAGGTAACGTAACAGAAAGCAGC | -0.129 |
| CGTCCAAGGTCACAGAGGTCAGTGAATGCCGAGT | 7.74 |
| CGTCAAAGTTCAAGGTCACGTAACAGAAAGCAGC | 5.84 |
